An excerpt weighted towards active compounds, which were near 14% of everything screened.
Sm TGR block: S. mansoni TGR enzyme inhibition; 360,000 tested, 3% active; purified TGR, DTNB reduction, TNB absorbance 405 nm; Q962Y6; Potency, µM (highest dose often 114 µM), for the others: at the highest dose activity change, negative = inhibition, hits mostly inhibitors; further: potency means the concentration at half of the fitted maximal effect; nearly all actives have a fitted effect of over 60% in size
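Kinetic colorimetric format: TGR-catalysed, NADPH-driven DTNB reduction monitored via TNB absorbance. Enzyme dispensed at 20 nM; compound exposure 15 min at room temperature before reaction start.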
Pf growth 48h: inhibits P. falciparum growth in the first generation, 48 h; AID 504832; 310,000 tested, 5.9% active; Potency, µM (doses to about 28.7 µM), inactives show at the highest dose activity change, negative = inhibition, usual class: inhibitors; P. falciparum luciferase growth in erythrocytes, 48 h; further: potency means the concentration at half of the fitted maximal effect
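First compound was added to culture medium, then infected red cells at 0.1% parasitemia and 2% hematocrit (final). After incubation at 37 C under 5% CO2, luciferase detection reagent was dispensed and light output recorded.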
Pf growth 96h: inhibits malaria parasite growth, 96 h. Potency, µM (highest dose often 28.7 µM), for inactives: at the top dose activity change, negative = inhibition, hits mostly inhibitors. P. falciparum luciferase reporter growth, 96 h. 320,000 tested, 6.9% active. AID 504834; further: potency means the concentration at half of the fitted maximal effect
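P. falciparum expressing integrated firefly luciferase grown in erythrocytes (2% hematocrit, 0.05% parasitemia final) with compounds for 96 hours at 37 C, 5% CO2. Growth inhibition read as loss of luminescence after adding luciferase detection reagent.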
HCMV antiviral: blocks human cytomegalovirus replication | AID 1259415 | 410,000 tested, 4.5% active | HFF cells, HCMV-luciferase reporter, 72 h; active compounds read low | activity change, negative = inhibition, % at 57.5 µM; in the data active means activity change below about -60%; inconclusive means no clear call, values can overlap the other calls; inactive means above about -39%
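Cell-based, HFFs, 1000 cells/well, 16 h 37C; cpds in DMSO + HCMV-luc, MOI 1 PFU/cell; 72 h 37C; OneGlo luminescence after 5 min RT; norm. to buffer vs Salinomycin 10uM.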
FBPA Giardia inh: inhibitors of Giardia lamblia fructose-1,6-bisphosphate aldolase; purified Giardia FBPA; Potency, µM (series often up to 59.6 µM), for the others: top-dose activity, negative = inhibition, usual class: inhibitors; A8B2U2; 290,000 tested, 0.71% active; further: potency means the concentration at half of the fitted maximal effect; nearly all actives have a fitted effect of over 55% in size
Target sequence (A8B2U2 whole entry, looked up): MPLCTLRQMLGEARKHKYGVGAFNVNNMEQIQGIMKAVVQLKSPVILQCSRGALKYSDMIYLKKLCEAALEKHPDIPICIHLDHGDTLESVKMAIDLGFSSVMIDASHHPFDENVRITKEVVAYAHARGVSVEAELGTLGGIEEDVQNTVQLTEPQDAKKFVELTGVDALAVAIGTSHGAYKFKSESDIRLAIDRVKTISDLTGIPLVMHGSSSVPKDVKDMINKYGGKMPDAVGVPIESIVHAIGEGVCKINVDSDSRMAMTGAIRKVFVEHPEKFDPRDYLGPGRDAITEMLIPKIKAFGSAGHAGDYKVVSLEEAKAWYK
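Giardia FBPA (40 nM reagent) was preincubated 10 min at RT with compound (up to 57.5 uM final), then substrate plus GAPDH/TPI/NAD/arsenate coupling system with diaphorase/resazurin was added; resorufin fluorescence (525/598 nm) was read after 20 min.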
Numbers without * were called inactive; [ ] = another dose, or the depositor's remark. Unless noted, the call rests on the fitted dose curve; in most records, active means well fitted curve in the direction sought with a large enough effect; inconclusive means small, poorly fitted or top-dose-only effect, or another doubt; inactive means no such curve, though single readings can be large; an effect the other way counts as inactive or inconclusive. On the % scale 0 is the no-effect control and ±100 the full control effect.

`O=C(Nc1ccccc1N1CCCC1)c1ccc([N+](=O)[O-])o1` gave Sm TGR block -33%, Pf growth 48h 9.3µM*, Pf growth 96h 4.1µM* and HCMV antiviral -71*.
For CCOC(=O)c1ccc(N2C(=O)c3n[nH]c(-c4ccco4)c3C2c2ccc(OC)cc2OC)cc1 (centres undefined) the results were Sm TGR block -23% and HCMV antiviral -105*.
For O=S1(=O)C[C@H](N2CCOCC2)[C@@H](COCc2ccccc2)N1 the results were HCMV antiviral -8.
For O=C1OCc2cc(NS(=O)(=O)c3cccs3)ccc21 the results were Sm TGR block 0%, Pf growth 48h 11%, Pf growth 96h 23%, HCMV antiviral -63* and FBPA Giardia inh 4%.
Screening Cc1ccc(C(C)C)c(OCCn2ccnc2C)c1 returned Sm TGR block 72%, Pf growth 48h inconclusive, Pf growth 96h 12µM*, HCMV antiviral 11 and FBPA Giardia inh inconclusive.
`COc1cccc(C(=O)Nc2ccc(C(=O)NCC3CCCO3)cc2)c1` (centres undefined) gave HCMV antiviral 3.
CCc1nc2oc3cc(OC)ccc3c(=O)c2c(=O)n1Cc1ccco1 was read as Sm TGR block 28µM*, Pf growth 48h 12µM*, Pf growth 96h inconclusive, HCMV antiviral -35 and FBPA Giardia inh 0%.
For CCN(CC)c1ccc(NC(=O)CN2CCN(CC(=O)Nc3ccccc3OC)CC2)cc1 the results were Sm TGR block 1%, Pf growth 48h -27%, Pf growth 96h 7%, HCMV antiviral 8 and FBPA Giardia inh 11%.
Screening N#Cc1c(N2CCCCC2)nc(N2CCCCC2)c2c1CCN(Cc1ccccc1)C2 returned Sm TGR block -22%, Pf growth 48h 3.7µM*, Pf growth 96h 98%, HCMV antiviral inconclusive and FBPA Giardia inh -12%.
For c1ccc(Cn2nnnc2C(c2ccccc2)N2CCN(c3nc4ccccc4s3)CC2)cc1 (centres undefined) the results were Sm TGR block 0%, Pf growth 48h 7%, Pf growth 96h -2%, HCMV antiviral -2 and FBPA Giardia inh 2%.
Screening COc1cc(CN2CCCCCC2)cc(OC)c1OC returned Sm TGR block -5%, Pf growth 48h 7%, Pf growth 96h 35%, HCMV antiviral 12 and FBPA Giardia inh inconclusive.
`CCOC(=O)NN1C(=O)c2ccccc2NC1C` (centres undefined) gave Sm TGR block 3%, Pf growth 48h 29%, Pf growth 96h -16%, HCMV antiviral 13 and FBPA Giardia inh 1%.
For CCOC(=O)C1CCCN(c2nc3ccccc3nc2C(C#N)C(=O)OCCOC)C1 (centres undefined) the results were Sm TGR block -17%, Pf growth 48h 6.6µM*, Pf growth 96h 8.3µM*, HCMV antiviral 23 and FBPA Giardia inh -23%.
For O=C(Nc1cccc(S(=O)(=O)N2CCCC2)c1)c1ccco1 the results were HCMV antiviral 8.
For Cn1cc(S(=O)(=O)c2ccc(Cl)cc2)c(=O)c2cc(F)c(N3CCCC3)cc21 the results were Sm TGR block 2% and HCMV antiviral -7.
Screening CCc1nccn1S(=O)(=O)c1ccc(OC)c(C)c1C returned Sm TGR block 0%, Pf growth 96h 47%, HCMV antiviral 3 and FBPA Giardia inh -16%.
For COc1ccc(OC)c(NC(=O)CN(c2ccc(C(C)C)cc2)S(=O)(=O)c2c(C)noc2C)c1 the results were Sm TGR block 0%, Pf growth 96h 10µM*, HCMV antiviral 42 and FBPA Giardia inh -20%.
For COc1ccc(C(=O)NC(=S)Nc2ccc(N3CCCC3)cc2)cc1 the results were Sm TGR block -3%, Pf growth 48h 3%[5.75 µM], Pf growth 96h 47%[5.75 µM], HCMV antiviral inconclusive and FBPA Giardia inh 3%.
`CCOC(=O)C1=C(C)N(c2ccc(OC)cc2)C(=O)/C1=C\c1cccs1` gave Sm TGR block -10%, Pf growth 48h -5%, Pf growth 96h 23%, HCMV antiviral -62* and FBPA Giardia inh -1%.
O=C(Nc1nnc([C@@H]2C[C@H](O)[C@@H](CO)O2)s1)Nc1ccccc1F was read as HCMV antiviral 15.
CS(=O)(=O)N1CCN(c2ccc(NC(=O)c3ccc([N+](=O)[O-])o3)cc2)CC1 was read as Sm TGR block -27%, Pf growth 48h 83%, Pf growth 96h inconclusive, HCMV antiviral -101* and FBPA Giardia inh 0%.
`Cc1ccc(CNC(=O)C(C(C)C)N2Cc3ccccc3C2=O)cc1` (centres undefined) gave Sm TGR block 1% and HCMV antiviral -38.
For O=C(O)c1ccc(C2Nc3ccccc3-c3nnc(SCc4ccc(Cl)cc4)nc3O2)cc1 (centres undefined) the results were Sm TGR block -7% and HCMV antiviral 28.
For CCCCCNC(=O)c1ccc(NS(=O)(=O)c2ccc3[nH]c(=O)[nH]c3c2)cc1 the results were Sm TGR block 25µM*, Pf growth 48h inconclusive, Pf growth 96h inconclusive and HCMV antiviral -95*.
For CC(=O)Nc1ccc(-c2ccnc3c2CC(C)(C(=O)NC(C)C)O3)cc1 (centres undefined) the results were HCMV antiviral 7.
`O=C(CNC(=O)C1COc2ccccc2O1)N/N=C\c1ccc(Br)cc1` (centres undefined) gave Sm TGR block 1%, Pf growth 48h 53%, Pf growth 96h 6%, HCMV antiviral 3 and FBPA Giardia inh 0%.
For COc1ccc2c(=O)c3c(=O)n(Cc4ccccc4)c(C(C)C)nc3oc2c1 the results were HCMV antiviral -30.
`COc1ccc(CN2CCN(C(=O)CCC(=O)Nc3nnc(C(F)(F)F)s3)CC2)cc1F` gave Sm TGR block -2%, Pf growth 48h -9%, Pf growth 96h inconclusive, HCMV antiviral -34 and FBPA Giardia inh 7%.
`CCOc1cc(N2CCOCC2)c(OCC)cc1NC(=O)c1ccco1` gave Sm TGR block -3%, Pf growth 48h -19%, Pf growth 96h inconclusive, HCMV antiviral 28 and FBPA Giardia inh -7%.
Screening COc1ccc(C(CCNCc2ccc(OC)c(OC)c2)c2ccc(F)cc2)cc1 (centres undefined) returned Sm TGR block -2%, Pf growth 48h 9.3µM*, Pf growth 96h inconclusive, HCMV antiviral 27 and FBPA Giardia inh 4%.
For CC(=O)N1c2ccc(S(=O)(=O)N3CCN(c4cc(Cl)ccc4C)CC3)cc2CC1C (centres undefined) the results were Sm TGR block 23% and HCMV antiviral -22.
Screening CCOC(=O)CN1C(=O)/C(=C/c2ccccc2Br)Oc2ccccc21 returned Sm TGR block 15%, Pf growth 48h 14%, Pf growth 96h 2.1µM*, HCMV antiviral 23 and FBPA Giardia inh -1%.

Assay outcomes: PubChem, National Center for Advancing Translational Sciences (NCATS)
